These results are taken from PubChem BioAssay AID1945 (The Scripps Research Institute Molecular Screening Center, 2009).

Out of some 1,600 compounds screened, about 65 (4%) were called active. A selection follows. Values without a mark were called inactive. Rule as the data show it: active = inhibition above about 37%; inactive = the rest.

The nature of the assay: compounds displacing fluorescent DNA intercalator, artefact control for HCV NS3 helicase inhibitor project, biochemical, FID fluorescence, triplicate (AID 1945).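 Also: 0% = vehicle and 100% = reference compound; higher means more displacement of ethidium bromide from the DNA hairpin.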 To be noted: DNA fluorescent intercalator displacement, at 7.9 µM, hits give high values.
One may read the inhibition as the drop in the measured response relative to a control, in per cent. For the compound `CC1=NN(c2ccc(Cl)c(C(=O)O)c2)C(=O)/C1=C/c1ccc(-c2ccccc2[N+](=O)[O-])o1`, the inhibition was 15.8%.

With `Cc1ccc(C2=N/C(=C\c3ccc(OS(=O)(=O)c4ccc(C)cc4)cc3)C(=O)O2)cc1`, the inhibition is -12.6%.

Consider `Cc1ccc(S(=O)(=O)NCCC(c2ccccc2)c2ccccc2)cc1C(=O)O`, for which the inhibition was -24.5%.

Regarding `Cc1ccc(C2Nc3cccc4cccc(c34)N2)cc1`, the inhibition is 17.1%.

Turning to `Brc1ccccc1C1Nc2cccc3cccc(c23)N1`, the inhibition is 12.8%.

For the compound `Cc1ccc(/C=C/C(=O)Nc2ccc([N+](=O)[O-])c(NC(=O)/C=C/c3ccc(C)o3)c2)o1`, the inhibition was 33.4%.

Take `COc1ccc(/C=C/C(=O)c2cc(Br)ccc(=O)c2O)cc1`: the inhibition is 16.2%.

In the case of `COc1ccccc1C1/C(=C(/O)c2ccc(OC(C)C)cc2)C(=O)C(=O)N1c1cc(C)on1` (stereo not given), the inhibition is -26.4%.

For `O=C1C=CC(=O)N1c1ccc(N2CCCCC2)cc1`, the inhibition is 17%.

For the compound `CC(=O)Oc1cccc(N2C(=O)CC(Nc3ccc(N4CCOCC4)cc3)C2=O)c1` (stereo not given), the inhibition is -9.25%.

`CCOC(=O)c1c(-c2ccccc2)oc2cc(Br)c(O)c(C=O)c12`: the inhibition is 85% (active).

As for `CCOC(=O)c1ccccc1N1C(=O)C2Sc3[nH]c(=O)sc3C(/C=C/c3ccccc3)C2C1=O` (stereo not given), the inhibition is -46.6%.

For `O=C(CCCN1C(=O)/C(=C\c2ccco2)SC1=S)Nc1cccc2ccccc12`, the inhibition was 6.79%.

Turning to `O=C(N/N=C/c1ccc([N+](=O)[O-])o1)c1cn(-c2ccccc2)nc1-c1ccc(F)cc1`, the inhibition is 10.7%.

As for `S=C(NCCc1ccccc1)N1CCCCC1`, the inhibition was -0.28%.

With `CCSc1nsc(NC(=O)Nc2cccc(C(C)=O)c2)n1`, the inhibition was 8.36%.

Consider `CC(=O)C1=C(O)C(=O)N(c2ccc(Br)cc2)C1c1ccc([N+](=O)[O-])cc1` (stereo not given), for which the inhibition is -11.1%.

For the compound `COC(=O)COc1ccc2c(c1C)O/C(=C\c1ccco1)C2=O`, the inhibition was -11.8%.

In the case of `Cc1ccc(S(=O)(=O)N/N=C\c2cc3c(cc2[N+](=O)[O-])OCO3)cc1`, the inhibition was 14.6%.

For the compound `O=c1nc2s/c(=C\c3ccco3)c(=O)n2nc1Cc1ccccc1`, the inhibition is 7.7%.
